Sampled rows, rich in hits. Any-hit rate of the full collection: about 19%.
MCF10A rerep: induces DNA re-replication in MCF 10a normal breast cells; Potency, µM (doses to about 46.1 µM), for inactives: top-dose activity, positive = re-replication, actives largely listed as activators; MCF 10A DNA re-replication, Hoechst nuclear intensity, 48 h; 350,000 tested, 2.9% active; note: potency is the fitted concentration of half-maximal effect; % of control where 0% means no effect; nearly all actives have a fitted effect of over 50% in size
SW480 rereplic: induces DNA re-replication in SW480 colon adenocarcinoma cells; AID 624297; Potency, µM (top dose mostly 46.1 µM), for the others: top-dose re-replication activation, hits mostly activators; 340,000 tested, 1.8% active; SW480 DNA re-replication, Hoechst DNA content imaging, 48 h; note: potency is the fitted concentration of half-maximal effect; % of control where 0% means no effect; nearly all actives have a fitted effect of over 55% in size
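250 cells/well; 23 nL cpd via pin tool; 48 hr, 37 C, 5% CO2; Hoechst 40 min; imager read of total nuclear intensity, ex 405/em 500-530 nm.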
IL1B secr inh: inflammasome signaling inhibition, IL-1 beta readout; activity change, % at 57.5 µM; THP-1 LPS/ATP IL-1B secretion, AlphaLISA, 16 h; active compounds read low; 360,000 tested, 4.7% active; AID 743279; in the data active = activity change below about -50%; inconclusive = mostly about -30% to -49%; note: % is set by controls: 0 for no effect and ±100 for the full control effect
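Secreted IL-1B measured by AlphaLISA bead assay after 16 h compound exposure of THP-1 cells; compounds (final up to 57.5 uM) added 1 h before LPS (250 ng/mL) and ATP (1.25 mM) stimulation; lower signal means less secretion.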
Chronic BCR inh: chronic active BCR signaling inhibition; Potency, µM (titrated, usually from 46.1 µM), inactives show top-dose activity change, negative = inhibition, most hits filed as inhibitors; 340,000 tested, 0.05% active; ABC-DLBCL IkBa-CBG/CBR reporter, luminescence ratio, 4 h; AID 493014; active = well fitted inhibition curve with a large enough effect in the signal ratio, with a control signal flat, not every such curve was filed as active; inconclusive = small, poorly fitted or top-dose-only effect, or effect the other way, or a change in a side signal; the % refers to the signal ratio;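 note: potency is the fitted concentration of half-maximal effect; plate controls were basal doxycycline-induced cells for no effect and cells given 10 µM MG132 for full effect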
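Cell line TMD8 (human ABC DLBCL), stably expressing tet-inducible CBG68-IkBa fusion and CBR; IMDM/0.5% FBS; cpd up to 46 uM; dox induction, 4 h, 37C/5% CO2; dual luminescence; green/red ratio; MG132 control.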
TDP1 cell noCPT: qHTS for Inhibitors of human tyrosyl-DNA phosphodiesterase 1 (TDP1): qHTS in cells in absence of CPT; 420,000 tested, 15% active; DT40 Tdp1-/- hTDP1 cells, no CPT, ATP luminescence, 48 h; Potency, µM (titrated, usually from 46.2 µM), for inactives: top-dose activity change, negative = growth inhibition, hits mostly inhibitors; AID 686978, 2013; note: potency is the fitted concentration of half-maximal effect; % is set by controls: 0 for no effect and ±100 for the full control effect; nearly all actives have a fitted effect of over 55% in size
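Luminescent ATP content (CellTiter-Glo) served as the growth readout. Knockout chicken DT40 cells expressing human TDP1 were exposed to compounds without camptothecin for a minimum 48 hr at 37 °C.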
DT40 TDP1 CPT: growth inhibition of DT40 Tdp1-/-;hTDP1 cells with camptothecin (screen for TDP1 inhibitors); AID 686979; Potency, µM (series often up to 46.2 µM), for inactives: top-dose activity change, negative = growth inhibition, hits mostly inhibitors; 420,000 tested, 12% active; chicken DT40 Tdp1-/-;hTDP1 cells + 20 nM CPT, ATP luminescence, 48 h; note: potency is the fitted concentration of half-maximal effect; % is set by controls: 0 for no effect and ±100 for the full control effect; nearly all actives have a fitted effect of over 55% in size
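Chicken DT40 Tdp1-/- cells complemented with human TDP1, 400 cells/well, exposed to compounds plus 20 nM camptothecin for at least 48 h at 37 C; viability read as ATP content by CellTiter-Glo luminescence.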
The depositor's hits bear a star; ? = inconclusive; · = not tested or not shown; [ ] = dose if it differs, or a comment. Unless noted, calls come from the whole dose curve; as a rule, active = well fitted curve in the direction sought with a large enough effect; inconclusive = small, poorly fitted or top-dose-only effect, or another doubt; inactive = no such curve, though single readings can be large; an effect the other way counts as inactive or inconclusive.

SMILES	MCF10A rerep	SW480 rereplic	IL1B secr inh	Chronic BCR inh	TDP1 cell noCPT	DT40 TDP1 CPT
Cn1cc(S(=O)(=O)Nc2ccc(F)c(Cl)c2)c(=O)n(C)c1=O	12%	-11%	14	1%	5%	-3%
CCC1(c2ccccc2)NC(=O)N(CC(=O)NCc2ccc(C)cc2)C1=O (configuration not stated)	-1%	-2%	-21	-6%	-19%	-3%
CC1(C(=O)O)CCC2(C)CCC3(C)C(=CC(=O)C4C5(C)CCC(O)C(C)(C)C5CCC43C)C2C1 (configuration not stated)	27µM*	3%	·	·	·	·
O=C(Nc1ccccn1)C(=O)Nc1ccccn1	-3%	-13%	4	?	-13%	-4%
O=C(O)CC1Sc2ccccc2NC1=O (configuration not stated)	-3%	-5%	5	?	-20%	-4%
O=C(C[n+]1cccc2cc(Cl)ccc21)c1ccc2ccccc2c1	·	·	·	·	4µM*	5µM*
CN(Cc1ccccc1)C(=O)c1cc(-c2cccc(Cl)c2)on1	·	·	·	·	?	23µM*
O=S(=O)(c1ccc(Cl)cc1)N1CCN(CCc2ccncc2)CC1	?	-6%	5	27%	?	?
Cc1cc(=O)oc2c(C(=O)/C=C\c3cccs3)c(O)ccc12	?	7%	-99*	?	?	?
COc1ccc(CCN(C)C(=O)c2cc(=O)c3ccccc3o2)cc1OC	-4%	1%	-54*	?	-21%	-7%
O=C1C(Cl)=C(NCc2cccnc2)C(=O)c2ccccc21	?	?	-101*	?	8.2µM*	13µM*
Cc1c(C(=O)Nc2ccc(-c3nnc4n3CCCCC4)cc2)oc2ccc(Br)cc12	5%	-15%	-65*	?	?	?
Cc1cccc(Nc2ncnc(N)n2)c1	2%	-1%	-24	-12%	13%	5%
C/C(CC(=O)Nc1ccccn1)=N\NC(=O)c1ccncc1	·	·	·	-16%	·	·
O=C(Cc1ccc(Cl)cc1)Nc1cc(Cl)ccn1	15%	1%	?	·	-6%	-2%
COc1ccccc1N(CC(O)Cn1ccnc1C)S(=O)(=O)c1ccccc1 (configuration not stated)	-13%	-15%	-12	-4%	-16%	-10%
O=c1c(OC2OC(CO)C(O)C(O)C2OC2OC(CO)C(O)C(O)C2OC2OC(CO)C(O)C(O)C2O)c(-c2ccc(O)c(O)c2)oc2cc(O)cc(O)c12 (configuration not stated)	-13%	-2%	15	0%	21µM*	15µM*
COCCn1c(=O)c(-c2cc(F)cc(F)c2)nc2cnc(Nc3cccc(OC)c3)nc21	·	·	·	·	-22%	7%
COP(=O)(OC)C(Nc1ccc(C)cc1)c1ccc(Br)cc1 (configuration not stated)	-24%	4%	-25	·	-26%	-6%
CCn1cc(C(=O)NCc2ccc3c(c2)OCO3)c(=O)c2cc(S(=O)(=O)N(C)C)ccc21	0%	7%	-21	0%	18µM*	?
Cc1cccc(C(=O)N2CC(=O)Nc3ccc(F)cc3C2c2ccc(F)cc2)c1 (configuration not stated)	4%	-4%	26	?	?	-17%
CC1(C)CC(=O)c2cc(C(=O)Nc3cccc4ccccc34)c(=O)[nH]c2C1	·	·	·	·	16µM*	?
Cc1cccc(OCCn2c(=S)[nH]c3ccccc32)c1	4%	-2%	-8	?	?	23µM*
CCOC(=O)c1cc(C)n(CC2CCC(C(=O)Nc3cccc(C(C)=O)c3)CC2)c1C (configuration not stated)	·	·	·	·	26µM*	23µM*
COc1cccc(N2CCN(C(=O)CCCCCn3c(=S)[nH]c4cc5c(cc4c3=O)OCO5)CC2)c1	?	?	0	11%	?	21µM*
SMILES	MCF10A rerep	SW480 rereplic	IL1B secr inh	Chronic BCR inh	TDP1 cell noCPT	DT40 TDP1 CPT
CCCCN(C)S(=O)(=O)c1ccc(C(=O)Nc2sc3c(c2C(=O)OCC)CCN(C(C)C)C3)cc1	·	·	·	-1%	5.8µM*	8.2µM*
O=[N+]([O-])c1ccc(O)c(/C=N/Nc2ccccn2)c1	?	1.3µM*	-101*	?	1.5µM*	1.3µM*
C[C@H](CO)N1C[C@H](C)[C@@H](CN(C)C(=O)CC2CC2)Oc2cc(Br)ccc2S1(=O)=O	·	·	21	·	21µM*	?
CN(Cc1nc(Cc2cccc(F)c2)no1)CC1CCOCC1	5%	-5%	-9	-1%	-17%	-1%
CCCCCOC(=O)c1ccc(Nc2nc(C(=O)OCC)nc3ccccc23)cc1	·	·	·	·	1.3µM*	3.3µM*
Cc1ccc(C2=Nc3ccccc3N(CC(=O)Nc3ccccc3F)C(=O)C2)cc1C	·	·	·	·	26µM*	23µM*
CN(C(=O)COC(=O)c1ccc(=O)n(Cc2ccccc2)n1)C1CCCCC1	-1%	-1%	0	0%	7%	-17%
Cc1nn(C)c2c1c(C(F)(F)F)cc(=O)n2Cc1cccc(Br)c1	·	·	·	·	-1%	2%
Nc1nc(SCC(=O)Nc2ccc(Cl)cc2)[nH]c(=O)c1-c1ccccc1	1%[9.22 µM]	-5%	2	?	-10%	-1%
COC(=O)COc1cc(C)cc2oc(=O)c(CC(=O)OC)c(C)c12	3%	1%	-10	4%	-3%	6%
COc1ccc(NC(=O)N2CCN(c3nc(-c4cccc(OC)c4)cs3)CC2)cc1	?	-5%	-93*	?	18µM*	23µM*
COc1ccc(N2CCN(S(=O)(=O)c3c(C)nc4sc(C)cn4c3=O)CC2)cc1	·	·	·	·	-13%	-9%
CCCCc1nn2c(=O)cc(COC(=O)c3ccccc3NC(=O)c3cccs3)nc2s1	·	·	·	·	-7%	-10%
CC(C)(C(=O)N1CCC1(C)C(=O)NS(=O)(=O)c1cccc(C#N)c1)c1ccccc1 (configuration not stated)	·	·	17	·	-12%	0%
COc1ccc(CCN2C(=NC(C)=O)SC3CS(=O)(=O)CC32)cc1OC (configuration not stated)	-4%	-3%	42	-7%	3%	1%
COc1cc(C2c3cc4c(cc3OC(C)(N3CCCC3)C2C)OCO4)cc(OC)c1OC (configuration not stated)	0.65µM*	5.2µM*	20	·	1.2µM*	1.2µM*
O=C(COC(=O)Cc1ccc(Br)cc1)Nc1ccc(Cl)cn1	-3%	-4%	8	-6%	-3%	0%
CCCCC1CCC(C(=O)N(CCC(C)C)c2c(N)n(CCCC)c(=O)[nH]c2=O)CC1 (configuration not stated)	·	·	-16	·	?	?
Cc1cccc(N2CN(S(=O)(=O)c3cccc([N+](=O)[O-])c3)c3nc4ccccc4nc32)c1	15%	-5%	2	3%	-15%	-1%

Screening data from PubChem.
